Data taken from PubChem BioAssay (Tox21).
Values joined by “and” are separate entries in the source; they are usually repeats but may differ in a detail not shown here. Equal entries are not always repeated. Records with an inconclusive call do not appear. A call without a number means that no potency is given here. Some structures have more than one record in an assay (separate samples or runs), and their calls can disagree. Active and inactive are the calls of the source. Unless noted, the call rests on the fitted dose curve; in most records, active means well fitted curve in the direction sought with a large enough effect in the repeat runs; inconclusive means weak or mixed curves; inactive means no such curve, though single readings can be large; an effect the other way counts as inactive or inconclusive.

Assays:
[1] = qHTS assay to identify small molecule agonists of the vitamin D receptor (VDR) signaling pathway - cell viability counter screen (AID 743224); settings: VDR-bla HEK293T viability, CellTiter-Glo luminescence, 16 h; series mostly up to 62.6 µM; further: nearly all actives have a fitted effect of over 50% in size; further: potency means the concentration at half of the fitted maximal effect
Method in brief: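 Cytotoxicity counter screen: VDR-bla cells, 16 h compound exposure at 37C, 5% CO2; CellTiter-Glo luminescence, 30 min RT, same wells as bla read.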

[2] = qHTS assay to identify small molecule antagonists of the vitamin D receptor (VDR) signaling pathway - cell viability counter screen (AID 743225); settings: VDR-bla HEK293T viability, CellTiter-Glo luminescence, 16 h; series mostly up to 61 µM; further: nearly all actives have a fitted effect of over 50% in size; further: potency means the concentration at half of the fitted maximal effect
Method in brief: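 Compounds were pinned onto VDR-bla HEK 293T cells together with 1-alpha,25-dihydroxyvitamin D3 at 3 nM final. After 16 h at 37C and 5% CO2 plus the reporter readout, cell viability was measured by CellTiter-Glo luminescence (30 min, room temperature).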

[3] = qHTS assay to identify small molecule agonists of the NFkB signaling pathway - cell viability counter screen (AID 1159515; calls by dose curve; further: nearly all actives have a fitted effect of over 55% in size; further: potency means the concentration at half of the fitted maximal effect); settings: NFkB-bla ME-180 viability, CellTiter-Glo luminescence, 5 h; series mostly up to 61 µM
Method in brief: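 ME-180 NFkB-bla cells, 2,000/well; overnight attach; compound 5 hr, 37 C/5% CO2; LiveBLAzer substrate 1.5 hr RT; then CellTiter-Glo in same wells, 30 min RT, luminescence read.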

[4] = qHTS assay to identify small molecule agonists of the endoplasmic reticulum stress response signaling pathway (AID 1159516; active means well fitted activation curve with a large enough effect in the signal ratio in the repeat runs, not every such curve was filed as active; the % refers to the signal ratio); settings: ESRE-bla HeLa, ER stress beta-lactamase reporter, 5 h; series mostly up to 61 µM
Method in brief: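 HeLa ESRE-bla reporter line; cpd 5 h, 37 C/5% CO2; LiveBLAzer B/G FRET substrate 2 h RT; ex 405, em 460/530 nm.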

[5] = qHTS assay to identify small molecule agonists of the endoplasmic reticulum stress response signaling pathway - cell viability counter screen (AID 1159517; calls by dose curve; further: nearly all actives have a fitted effect of over 50% in size; further: potency means the concentration at half of the fitted maximal effect); settings: ESRE-bla HeLa viability, CellTiter-Glo luminescence, 5 h; series mostly up to 61 µM
Method in brief: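 Steps: seed 1,500 ESRE-bla HeLa cells per well; incubate overnight at 37 C, 5% CO2; add compounds in DMSO for 5 hr; run FRET substrate 2 hr RT; add CellTiter-Glo, wait 30 min, read luminescence.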

[6] = target: Nuclear receptor ROR-gamma (Homo sapiens) (UniProt P51449); assay: qHTS assay to identify small molecule antagonists of the retinoid-related orphan receptor gamma (ROR-gamma) signaling pathway (AID 1159521; further: nearly all actives have a fitted effect of over 50% in size; further: potency means the concentration at half of the fitted maximal effect); settings: Tet-on RORgamma CHO cells, RORE-luciferase, 16 h; series mostly up to 92.4 µM
Method in brief: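 Test compounds were applied to Tet-on RORγ CHO cells 2 h ahead of doxycycline hyclate (1 uM final). Luciferase reporter activity was quantified by luminescence after 16 h at 37 C and 5% CO2.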

[7] = qHTS assay to identify small molecule agonists of the AP-1 signaling pathway - cell viability counter screen (AID 1159525; calls by dose curve; further: nearly all actives have a fitted effect of over 55% in size; further: potency means the concentration at half of the fitted maximal effect); settings: ME-180 AP-1-bla cells viability, ATP luminescence, 5 h; series mostly up to 76.8 µM
Method in brief: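 Same-well cytotoxicity counter screen of the Tox21 10K library in ME-180 cells. The readout is ATP-dependent luminescence after 5 h compound treatment. Data are normalised to DMSO and tetra n-octyl ammonium bromide controls.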

[8] = qHTS assay to identify small molecule agonists of the AP-1 signaling pathway (AID 1159526; calls by dose curve); settings: ME-180 (cervical carcinoma) AP-1-bla reporter, beta-lactamase FRET ratio, 5 h; series mostly up to 76.8 µM
[9] = qHTS assay to identify small molecule agonists of the RXR signaling pathway - cell viability counter screen (AID 1159529); settings: RXR-alpha-bla HEK293T viability, CellTiter-Glo, 16 h; series mostly up to 76.8 µM; further: nearly all actives have a fitted effect of over 50% in size; further: potency means the concentration at half of the fitted maximal effect
Method in brief: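 Compounds dissolved in DMSO were pinned onto HEK 293T cells carrying a beta-lactamase reporter under RXR-alpha control and incubated 16 hr. Cytotoxicity was then quantified by CellTiter-Glo luminescence.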

[10] = qHTS assay to identify small molecule antagonists of the retinoid acid receptor (RAR) signaling pathway - cell viability counter screen (AID 1159551); settings: C3RL4 cells viability, ATP luminescence (CellTiter-Glo), 6 h; series mostly up to 92.4 µM; further: nearly all actives have a fitted effect of over 35% in size; further: potency means the concentration at half of the fitted maximal effect
Method in brief: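 C3RL4 RARE-luciferase line; cpds + retinol 1 uM final, 6 h, 37 C/5% CO2; CellTiter-Glo ATP luminescence, 30 min RT.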

[11] = qHTS assay to identify small molecule antagonists of the retinoid-related orphan receptor gamma (ROR-gamma) signaling pathway - cell viability counter screen (AID 1159520); settings: Tet-on RORgamma CHO cells viability, ATP luminescence, 16 h; series mostly up to 92.4 µM; further: nearly all actives have a fitted effect of over 50% in size; further: potency means the concentration at half of the fitted maximal effect
Method in brief: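 Tet-on ROR gamma CHO cells were given compounds for 2 hr, then doxycycline hyclate at 1 uM final, and incubated 16 hr at 37 C. Viability was measured as ATP content by CellTiter-Glo luminescence.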

[12] = qHTS assay to identify small molecule antagonists of the retinoic acid receptor (RAR) signaling pathway (AID 1159552; further: nearly all actives have a fitted effect of over 50% in size; further: potency means the concentration at half of the fitted maximal effect); settings: C3RL4 RARE luciferase reporter, retinol-stimulated, 6 h; series mostly up to 92.4 µM
Method in brief: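 Test chemicals and DMSO controls were pin-transferred onto C3RL4 cells a day after seeding; retinol (1 uM final) followed at once. Luminescent reporter output was quantified after 6 hr of co-incubation and 30 min with detection reagent.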

[13] = qHTS assay to identify small molecule agonists of the retinoic acid receptor (RAR) signaling pathway (AID 1159553); settings: C3RL4 RARE luciferase reporter, agonist, 6 h; series mostly up to 73.3 µM; further: potency means the concentration at half of the fitted maximal effect
Method in brief: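 RARE-luc C3RL4 cells; overnight attachment 37 C/5% CO2; compound (DMSO) 6 hr; luciferase reagent, 30 min RT; luminescence read-out.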

[14] = target: Retinoic acid receptor RXR-alpha (Homo sapiens) (UniProt P19793); assay: qHTS assay to identify small molecule agonists of the RXR signaling pathway (AID 1159527; calls by dose curve; further: nearly all actives have a fitted effect of over 35% in size); settings: HEK293T RXRa-UAS-bla, beta-lactamase ratio, 16 h; series mostly up to 76.8 µM
Retinoic acid receptor RXR-alpha (Homo sapiens), sequence (P19793 whole entry, looked up): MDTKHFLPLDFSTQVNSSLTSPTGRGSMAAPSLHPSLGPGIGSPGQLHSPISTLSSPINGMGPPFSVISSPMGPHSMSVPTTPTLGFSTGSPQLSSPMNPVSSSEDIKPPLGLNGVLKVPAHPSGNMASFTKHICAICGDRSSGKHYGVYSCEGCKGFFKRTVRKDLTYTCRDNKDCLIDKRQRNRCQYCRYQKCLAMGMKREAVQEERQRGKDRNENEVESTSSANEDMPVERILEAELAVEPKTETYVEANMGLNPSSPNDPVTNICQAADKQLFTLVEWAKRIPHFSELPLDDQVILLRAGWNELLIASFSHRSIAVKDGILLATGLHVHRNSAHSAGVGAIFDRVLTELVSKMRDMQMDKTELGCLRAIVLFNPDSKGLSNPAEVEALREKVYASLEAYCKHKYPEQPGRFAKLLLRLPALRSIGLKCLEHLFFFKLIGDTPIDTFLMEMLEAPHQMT
Method in brief: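 Using 9-cis retinoic acid as the reference agonist, chemicals were tested in HEK 293T cells […] for 16 hr; substrate loading lasted 2 hr at room temperature.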

Row | Compound | Potency [1] | Potency [2] | Potency [3] | outcome [4] | Potency [5] | Potency [6] | Potency [7] | Potency [8] | Potency [9] | Potency [10] | Potency [11] | Potency [12] | Potency [13] | Potency [14]
1 | CC(C)(C)c1cc(C(C)(C)C)c(O)c(C(C)(C)C)c1 | 38.9 µM (active) | inactive | inactive | inactive | inactive | inactive | inactive and 49 µM (active) | inactive | inactive | inactive |  |  |  | 
2 | O=Nc1ccc(Nc2ccccc2)cc1 | 17.5 µM (active) and 49 µM (active) |  | inactive | inactive |  | 7.74 µM (active) and 10.9 µM (active) | inactive |  |  |  |  |  |  | 
3 | CCN(CC)CCOc1ccc(/C(=C(\Cl)c2ccccc2)c2ccccc2)cc1 | 19.9 µM (active) and 26.6 µM (active) | 22.3 µM (active) and 21.3 µM (active) | 44.6 µM (active) and 23.9 µM (active) |  |  | 19.7 µM (active) and 26.6 µM (active) | 17.7 µM (active) |  | 15.8 µM (active) and 10.7 µM (active) | 49.6 µM (active) | 31.3 µM (active) | 24.8 µM (active) |  | 
4 | CC(C)(C)c1ccc(O)c(C(C)(C)C)c1 | 34.5 µM (active) and 30.9 µM (active) | 24.4 µM (active) and 43.6 µM (active) | 48.8 µM (active) and 49 µM (active) |  | 54.7 µM (active) and 49 µM (active) | 43.1 µM (active) and inactive | 34.5 µM (active) |  | 21.8 µM (active) and 24.5 µM (active) | 54.3 µM (active) and 54.5 µM (active) |  |  | inactive | 
5 | c1ccc2cc3c(ccc4ccccc43)cc2c1 | inactive | inactive | inactive |  | inactive | inactive | inactive | inactive | inactive | inactive |  | inactive | 2.74 µM (active) and 3.86 µM (active) | inactive
6 | CC(COc1ccccc1)N(CCCl)Cc1ccccc1 (stereo unspecified) | inactive | inactive | inactive |  | inactive | 49.1 µM (active) and inactive | inactive |  | inactive | inactive | 49.1 µM (active) and 54.5 µM (active) and 29.8 µM (active) |  |  | 
7 | CCN(CC)c1ccc2c(C)cc(=O)oc2c1 | inactive | inactive | inactive |  | inactive | inactive | inactive |  | inactive | inactive |  | inactive | inactive | 
8 | Nc1cc(Cl)c(-c2cc(Cl)c(N)cc2Cl)cc1Cl | 49 µM (active) | 21.9 µM (active) | 48.9 µM (active) and 54.9 µM (active) |  | 54.9 µM (active) | 7.69 µM (active) and 7.7 µM (active) | 38.9 µM (active) and 54.9 µM (active) |  | 17.4 µM (active) | 30.6 µM (active) | 61.1 µM (active) |  | inactive | 
9 | Cc1ccc(S(=O)(=O)Oc2ccc(N=Nc3ccc(-c4ccc(N=Nc5c(O)ccc6cc(S(=O)(=O)O)cc(S(=O)(=O)O)c56)c(C)c4)cc3C)cc2)cc1 | inactive | inactive | inactive |  | inactive |  | inactive |  | inactive | 24.4 µM (active) and 20 µM (active) | inactive | inactive | inactive | inactive
10 | CC(C)CCCCCCc1ccc(O)cc1 | 19.8 µM (active) and 30.9 µM (active) | 31.4 µM (active) and 38.9 µM (active) | 39.6 µM (active) and 38.9 µM (active) |  | 35.3 µM (active) and 54.9 µM (active) | 2.48 µM (active) | 25 µM (active) and 49 µM (active) |  | 5.59 µM (active) and 38.9 µM (active) | 78.3 µM (active) | 24.8 µM (active) | 27.3 µM (active) | inactive | 
